Screening data (PubChem BioAssay)
HT1080 IDH1KD tx: kills HT-1080 cells with IDH1 knockdown. HT-1080 IDH1 knockdown viability, ATP luminescence, 48 h. Potency, µM (titrated, usually from 46.1 µM), usual class: cytotoxic. actives 2% (n = 360,000). AID 686971
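IDH1KD HT-1080 cells, 750/well, RPMI + 5% FBS; compound pinned after 2 h settling; 48 h, 37 °C; CellTiter-Glo luminescence; % activity normalised to DMSO and no-cell wells; curves fitted, classed by r2 and efficacy.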
HT1080NT lethal: kills 2HG-producing HT-1080-NT fibrosarcoma cells | HT-1080-NT fibrosarcoma viability, CellTiter-Glo ATP luminescence, 48 h | Potency, µM (top dose mostly 46.1 µM), actives largely listed as cytotoxic | actives 1.6% (n = 360,000) | AID 686970;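 note: NT is the 2HG producing partner of a matched IDH1 knockdown line; nearly all actives have a fitted effect of over 55% in size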
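Toxicity toward the 2HG-producing NT line was scored as %Activity, normalised to DMSO and no-cell wells, from CellTiter-Glo luminescence after 48 hours' treatment.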
ATXN viability: viability counter-screen for ATXN expression inhibitors | S2 cells (HEK-293 line with an ATXN2-luciferase reporter) viability, CellTiter-Fluor protease fluorescence, 24 h | Potency, µM (series often up to 56.7 µM), usual class: cytotoxic | actives 0.49% (n = 400,000) | AID 651635; note: nearly all actives have a fitted effect of over 40% in size
TGFb inhibitor: inhibitors of TGF-b signaling | HepG2 CAGA-GFP TGF-b/SMAD3 reporter, GFP fluorescence, 18 h; TGF-beta stimulated, 500 pg/mL final | Potency, µM (titrated, usually from 46.1 µM), usual class: inhibitors | actives 1.2% (n = 410,000) | AID 588855; note: nearly all actives have a fitted effect of over 65% in size
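Smad-responsive CAGA-GFP expression was quantified in HEPG2 cells exposed to compounds and 500 pg/mL final TGF-beta for 18 h at 37 degrees C; unstimulated wells defined full inhibition.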
HepG2 viability: counter-screen for TGF-b inhibitors: cytotoxicity in HepG2 cells. HepG2 CAGA-GFP viability, ATP luminescence, 18 h. Potency, µM (titrated, usually from 46.1 µM), hits mostly cytotoxic. actives 0.76% (n = 410,000). AID 588856
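CellTiter-Glo luminescence gave cytotoxicity after 18 hours at 37 degrees C. The cells were HepG2 CAGA-GFP in 1% FBS DMEM, stimulated with 500 pg/mL TGF-beta after compound addition. %Activity was normalised to no-cell wells (complete cell-killing) and DMSO (no toxicity), and curves were fitted and classified.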
ATXN2 expr inh: reduces ATXN2 reporter expression in HEK-293 cells; HEK-293 ATXN2-luciferase reporter, luminescence, 24 h; Potency, µM (highest dose often 57 µM), actives largely listed as inhibitors; actives 0.72% (n = 360,000); AID 1745845; note: nearly all actives have a fitted effect of over 55% in size
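qHTS (up to 57 uM final) was run with 24 h compound exposure of reporter cells at 37 °C. Each well was multiplexed: SteadyGlo luminescence measured ATXN2-luciferase expression after a fluorogenic Gly-Phe-AFC viability readout (25 uM final).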
A number is an active result; - = inactive; ? = inconclusive; . = no result shown; [ ] = remark or other dose. Shown are actives, neighbours in structure and some others; about 3.9% of the full set was active somewhere. Calls come from the whole dose curve; as a rule, active = well fitted curve in the direction sought with a large enough effect; inconclusive = small, poorly fitted or top-dose-only effect, or another doubt; inactive = no such curve, though single readings can be large; an effect the other way counts as inactive or inconclusive.

SMILES	HT1080 IDH1KD tx	HT1080NT lethal	ATXN viability	TGFb inhibitor	HepG2 viability	ATXN2 expr inh
COc1ccc(CNCC(O)(c2ccccc2)c2ccc(F)cc2)cc1 (configuration not stated)	?	-	-	?	-	-
CCS(=O)(=O)N1CC(=O)N(c2ccc(Cl)cc2C)C(C)(C(=O)NC2CCCCCC2)C1 (configuration not stated)	.	.	.	-	-	.
CCOc1ccc(CCNC(=O)Cn2ccc3cc(S(=O)(=O)N4CCCCC4)ccc32)cc1	.	.	?	?	-	?
NS(=O)(=O)c1ccc(NC(=O)Nc2ccc(C(F)(F)F)cc2)cc1	21µM	?	-	-	-	-
CCOc1ccc(C(NC(=O)CC)c2c(O)ccc3ccccc23)cc1 (configuration not stated)	?	?	-	?	-	.
COc1ccc(Cc2ccc(NC(N)=O)cc2)cc1-c1cccc(Cl)c1	.	.	.	.	.	-
OC(c1ccccc1)(c1nc(-c2ccc(F)c(Cl)c2)cs1)C(F)(F)F (configuration not stated)	18µM	?	?	?	-	-
Cc1ccc(Cl)cc1NC(=O)COC(=O)CC(C)(C)CC1=NS(=O)(=O)c2ccccc2N1	.	.	?	?	-	-
O=C(NCC1CCCCC1)c1cccc(-c2ccc(O)cc2)c1	?	?	-	13µM	-	-
Cn1c(=O)c2cc(NC(=O)Cc3ccccc3F)ccc2n1C/C=C/c1ccccc1	-	-	-	-	-	-
COc1ccc(-n2nnnc2SCC(=O)N2CCOCC2)cc1	-	-	-	-	0.56µM	-
COc1ccccc1CNc1nc(NCc2ccc3occc3c2)c2sccc2n1	?	16µM	?	?	11µM	?
O=c1c2oc3ccccc3c2n(Cc2cccc(F)c2)c(=O)n1Cc1ccco1	.	.	-	-	-	-
Cc1ccc(CN2CCSc3ccc(C(=O)N4CCN(c5cc(C)ccc5C)CC4)cc32)cc1	.	.	-	-	-	-
O=C(O)c1ccccc1C(=O)NNc1ccc(F)cc1	8.2µM	?	-	-	-	-
O=C(CN(c1cccc(Br)c1)S(=O)(=O)c1ccccc1)N/N=C/c1cc([N+](=O)[O-])ccc1O	15µM	7.3µM	-	?	-	?
Cc1ccc(-c2nnc3ccc(SCC(=O)N4CCCc5ccccc54)nn23)cc1	?	-	8.91µM	-	-	?
Cn1ncc2c(N3CCN(c4ccccc4Cl)CC3)ncnc21	.	.	.	-	-	.
Clc1ccc(C2=Nn3c(nnc3-c3n[nH]c4c3CCC4)SC2)cc1	5.8µM	5.8µM	?	?	-	-
CCOC(=O)c1sc(NC(=O)COc2ccccc2Cl)c(C(=O)OCC)c1C	.	.	-	-	-	-
COc1ccc(NC(=O)C(=O)N2N=C3CCCCC3C2(O)C(F)(F)F)cc1 (configuration not stated)	-	-	?	-	-	.
CC(=NNc1nc2ccccc2s1)c1ncccn1	1.16µM	?	1.41µM	0.794µM	-	?
COc1ccc(NC(=O)N2CCc3c(sc4c3CCCC4)C2c2ccc(F)cc2)cc1 (configuration not stated)	.	.	-	?	-	-
CCc1cc2c(=O)c(-c3cnn(-c4ccccc4)c3)c(C)oc2cc1OCC(=O)Nc1cccc(C)c1	-	-	1.78µM	-	-	?
O=C(C[C@H]1C[C@H](C(=O)N2CCOCC2)[C@@]2(CCC3CCCC3)c3[nH]c4cc(-c5ccco5)ccc4c3CCN2C1=O)NCC12CC3CC(CC(C3)C1)C2	-	-	-	?	-	-
SMILES	HT1080 IDH1KD tx	HT1080NT lethal	ATXN viability	TGFb inhibitor	HepG2 viability	ATXN2 expr inh
CCOc1ccc(S(=O)(=O)NCC(c2ccc(N(C)C)cc2)N2CCCC2)cc1 (configuration not stated)	.	.	.	-	-	.
Cc1snc(S(=O)(=O)/C(C#N)=N/Nc2ccc(C(F)(F)F)cc2)c1C#N	-	-	-	10µM	-	-
O=C(NCCCn1ccnc1)c1cc2nc(-c3ccc(Br)cc3)cc(C(F)(F)F)n2n1	?	23µM	?	-	-	?
Cc1c(C(=O)N(Cc2ccc(N(C)C)cc2)CC2CCCO2)oc2ccc(Br)cc12 (configuration not stated)	.	.	.	?	-	.
CC(O)(c1ccc(F)c(F)c1)c1nc(-c2ccc(F)c(Cl)c2)cs1 (configuration not stated)	?	33µM	-	?	-	-
O=C(Nc1nnc(C2CC2)s1)C1Cc2ccccc2CN1S(=O)(=O)c1ccccc1F (configuration not stated)	13µM	?	-	-	-	-
O=C(c1ccc(S(=O)(=O)c2cccc(Cl)c2)c([N+](=O)[O-])c1)N1CCN(c2ccccn2)CC1	21µM	9.2µM	-	11µM	-	.
Cc1cc(N/N=C/c2ccccc2[N+](=O)[O-])nc(-n2nc(C)cc2C)n1	-	?	?	2.5µM	-	?
O=[N+]([O-])c1ccc(N=Nc2ccc(O)c3ccccc23)cc1	?	26µM	?	?	13µM	?
C=CCSc1nnc(C2CCCN(Cc3ccccc3O)C2)n1C (configuration not stated)	.	.	-	.	.	.
CN(CCO)C(=O)c1cn(C2CCCN(Cc3cc4ccccc4s3)C2)nn1 (configuration not stated)	.	.	-	.	.	.
COC(=O)C=CC(=NNc1ccccc1)c1ccccc1	-	-	-	?	-	-
COc1ccccc1-c1cc(NC(C)=O)c2ncc(-c3ccccc3)n2c1	?	23µM	?	?	-	-
O=C(Nc1ccccc1Cl)N1CCC2(CC1)Oc1ccccc1C(=O)N2Cc1ccc(F)cc1	.	.	.	-	-	.
Nc1c(Cl)ncnc1N/N=C/c1ccc(O)cc1	?	-	-	-	-	.
O=C(NC1CCCCCC1)c1c2c(nc3ccccc13)CCN(Cc1ccccc1)C2	-	-	?	-	-	-
COc1ccccc1C1c2ccc3ccccc3c2Oc2ncn(CCN(C)C)c(=N)c21 (configuration not stated)	8.2µM	10µM	22µM	?	16µM	25µM
COc1ccccc1CNc1nc(NCc2ccc(NC(C)=O)cc2)c2sccc2n1	?	?	-	18µM	-	?
CCCc1cc(=O)oc2c3c(c4c(c12)OC(C)(C)C=C4)OC(C)C(C)C3O (configuration not stated)	3.7µM	5.8µM	?	?	7.9µM	?
COc1cc(NC(=O)c2csc(N)n2)cc(C(=O)Nc2cccc(C(F)(F)F)c2)c1	21µM	16µM	18µM	?	-	?
